Source: PubChem BioAssay (EPA / NIEHS)
Records with an inconclusive call do not appear. Calls of active or inactive are those of the source. Rule for the calls: active = hit-call score of the fitted dose curve at least 0.9, where 1 is the maximum; inconclusive = response in the unintended direction; inactive = score below 0.9.

molecular target: Estrogen receptor (Homo sapiens) (UniProt P03372); experiment: CCTE_Deisenroth_AIME_384WELL_LUC_Active: CCTE's 384-well Estrogen Receptor Transactivation Assay with AIME metabolic competence (ERTA luciferase; metabolism positive), Deisenroth Lab (AID 2284030)
Protocol: CCTE_Deisenroth_AIME_384WELL (AIME metabolism assay) is a cell-based, single-readout assay that uses VM7Luc4E2, a human mammary gland/breast cell line, with measurements taken at 24 hour after chemical dosing in a 384-well plate.CCTE_Deisenroth_AIME_384WELL_LUC_Active is one of four assay components measured or calculated from the CCTE_Deisenroth_AIME_384WELL assay. It is designed to make measurements of luciferase induction, a form of inducible reporter, as detected with bioluminescence signals by luciferase-coupled ATP quantitation technology.CCTE_Deisenroth_AIME_384WELL_LUC_Active is a component of the CCTE_Deisenroth_AIME_384WELL assay that measures the effect of retroftting the VM7Luc ERTA assay with the Alginate Immobolization of Metabolic Enzymes (AIME) metabolism method. AIME is optimized to impart phase I hepatic metabolism using phenobarbital/beta-naphthoflavone induced hepatic S9 from male Sprague Dawley rats. Parent chemicals are incubated for 2 hours in the AIME assay prior to transfer to the VM7Luc ERTA assay plate. […] This endpoint evaluates reporter induction in metabolism positive mode. Using a type of inducible reporter in VM7Luc cells, gain-of-signal activity can be used to understand changes in the reporter gene as they relate to xenobiotic metabolism and the gene ESR1. This assay endpoint, CCTE_Deisenroth_AIME_384WELL_LUC_Active, was analyzed in the positive analysis fitting direction relative to 17beta-estradiol as the positive control in the ERTA assay. To generalize the intended target to other relatable targets, this assay endpoint is annotated to the nuclear receptor intended target family, where the subfamily is steroidal.
The AIME procedure consists of a preparative "pre-stamping" step using a barium chloride/poly-L-lysine (PLL) solution followed by "stamping" the lid in alginate-hepatic S9 (metabolism positive) or alginate-water (metabolism negative) to form microspheres. Once stamping is completed, the AIME lids are placed in duplicate microplates (metabolism positive or negative) containing chemical solutions and incubated for two hours to facilitate metabolic reactions. The conditioned medium, containing parent chemical or metabolites, is then transferred to the cell-based VM7Luc Estrogen Receptor Transactivation Assay (ERTA) for 24 hours. A typical experimental design tests a 10-point concentration series (0.002 - 200 uM) for 8 compounds (96-well format)1 or 32 compounds (384-well format)2 in single technical replicate. AIME assay controls include trans-stilbene (bioactivated control) and ethylparaben (bioinactivated control). ERTA assay plate controls include 17-beta estradiol (positive control) and DMSO (solvent control). Experiments typically comprise a minimum of four experimental replicates (n=4).

Estrogen receptor (Homo sapiens), sequence (P03372 whole entry, looked up): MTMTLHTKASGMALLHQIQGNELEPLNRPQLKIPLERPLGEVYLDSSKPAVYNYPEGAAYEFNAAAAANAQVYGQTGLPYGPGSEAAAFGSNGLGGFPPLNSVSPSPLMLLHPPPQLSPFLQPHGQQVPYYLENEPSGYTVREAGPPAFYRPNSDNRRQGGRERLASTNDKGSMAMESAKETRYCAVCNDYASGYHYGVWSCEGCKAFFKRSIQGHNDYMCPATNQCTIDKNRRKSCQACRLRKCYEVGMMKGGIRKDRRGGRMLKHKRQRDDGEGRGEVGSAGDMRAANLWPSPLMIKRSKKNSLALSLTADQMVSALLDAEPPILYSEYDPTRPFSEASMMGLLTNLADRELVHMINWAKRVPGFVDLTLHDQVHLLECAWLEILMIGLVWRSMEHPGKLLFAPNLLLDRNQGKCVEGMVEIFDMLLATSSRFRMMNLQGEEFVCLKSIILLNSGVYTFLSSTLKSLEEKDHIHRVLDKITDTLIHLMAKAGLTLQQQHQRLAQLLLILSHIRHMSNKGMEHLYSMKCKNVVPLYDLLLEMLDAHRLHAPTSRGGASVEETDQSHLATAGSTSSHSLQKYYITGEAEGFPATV

Row | SMILES | outcome | AC50
1 | O=S(=O)(O)c1ccccc1C=Cc1ccc(-c2ccc(C=Cc3ccccc3S(=O)(=O)O)cc2)cc1 | inactive | 
2 | O=C1C(N(CO)C(=O)NCO)N(CO)C(=O)N1CO (stereo not drawn) | inactive | 
3 | O=C(C=Cc1ccccc1)OCc1ccccc1 | inactive | 
4 | CCCCC(CC)CCC(CC(C)C)OS(=O)(=O)O (stereo not drawn) | inactive | 
5 | NC(CO)(CO)CO | inactive | 
6 | Cc1ccc(C(C)c2ccc(C)c(C)c2)cc1C |  | 16 µM (active)
7 | CCCCCc1ccc(Cl)cc1 | inactive | 
8 | CCN(CCC#N)c1ccc(N=Nc2c(Cl)cc([N+](=O)[O-])cc2Cl)cc1 | inactive | 
9 | O=C(C(Cl)Cl)N1CCOC12CCCCC2 | inactive | 
10 | C=C1C2CCC(C2)C1(C)C (stereo not drawn) | inactive | 
11 | CO[Si](OC)(OC)c1ccccc1 | inactive | 
12 | CCCCC/C=C\CCC=O | inactive | 
13 | C=CC(=O)NC(C)(C)CS(=O)(=O)O | inactive | 
14 | OC1CCCC1 | inactive | 
15 | O=C1CCCC1 | inactive | 
16 | O=S1(=O)OC(c2ccc(O)cc2)(c2ccc(O)cc2)c2ccccc21 | inactive | 
17 | O=c1cc(-c2ccccc2)oc2ccccc12 |  | 45.6 µM (active)
18 | CC(=O)OC(C)C | inactive | 
19 | O=C(c1ccccc1)C1CCC1 | inactive | 
20 | CC=C1CC2C=CC1C2 (stereo not drawn) | inactive | 
21 | CC1=NN(c2cc(S(=O)(=O)O)ccc2Cl)C(=O)C1N=Nc1ccccc1 (stereo not drawn) | inactive | 
22 | CCCCCCCCCCOS(=O)(=O)O | inactive | 
23 | CCOC(=O)CC | inactive | 
